Inconclusive results are not listed. A call without a number means that no potency is given here. Active and inactive are the calls of the source. Calls follow the shape of the dose curve; as a rule, active = well fitted inhibition curve with a large enough effect; inconclusive = small, poorly fitted or top-dose-only effect; inactive = no such curve, though single readings can be large or run the other way.

The target of this experiment is Retinaldehyde dehydrogenase 3 (Homo sapiens) (UniProt P47895). Nature of the experiment: qHTS for Inhibitors of the Aldehyde Dehydrogenase Family (ALDH1A3) Primary screen (AID 2061315). The settings on record: ALDH inhibition qHTS; series mostly up to 56 µM.
In the case of `C[C@@H]1CC[C@]2(C(=O)O[C@@H]3O[C@H](CO)[C@@H](O)[C@H](O)[C@H]3O)CC[C@]3(C)C(=CCC4[C@@]5(C)C[C@@H](O)[C@H](O)C(C)(C)C5CC[C@]43C)C2[C@]1(C)O` (stereo partly specified), the Potency entry was “inactive”.

`CC1(C)CC[C@]2(C(=O)O)CC[C@]3(C)C(=CCC4[C@@]5(C)CC[C@H](O[C@@H]6O[C@H](C(=O)O)[C@@H](O[C@@H]7OC[C@@H](O)[C@H](O)[C@H]7O)[C@H](O)[C@H]6O)C(C)(C)C5CC[C@]43C)C2C1O` (stereo partly specified): the Potency result is “inactive”.

On to `COC1OC(OC)C(O)(CCC2(C)C(C)CCC3(C)C2CC(O)C(O)C32CO2)C1O` (stereo unspecified), for which the Potency result is “inactive”.

In the case of `C[C@]12CC[C@@H]3c4ccc(O[C@@H]5O[C@H](C(=O)O)[C@@H](O)[C@H](O)[C@H]5O)cc4CC[C@H]3[C@@H]1CCC2=O`, the Potency result was “inactive”.

For the compound `C[C@@H]1C[C@H]2[C@@H]3CCC4=CC(=O)C=C[C@]4(C)[C@@]3(F)[C@@H](O)C[C@]2(C)[C@@]1(O)C(=O)COP(=O)(O)O`, the Potency entry is “inactive”.

On to `COc1cc(/C=C/C(=O)OC2[C@H](O)CC(O)(C(=O)O)C[C@H]2O)ccc1O` (stereo partly specified), for which the Potency entry is “inactive”.

These data come from PubChem BioAssay (NCATS).
